Test [1] concerns the target rat Thyrotropin Releasing Hormone Receptor (TRH), Trhr (gene 25570) (UniProt Q01717). Nature of the test: NVS_GPCR_rTRH: NovaScreen (NVS) G Protein-Coupled Receptor Assay for rat Thyrotropin Releasing Hormone Receptor (TRH) (AID 2283329).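 Further: hit means lower bound tracer signal versus DMSO baseline.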 The method in brief: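 Competitive radioligand binding on rat forebrain membrane preparations, with filtration and scintillation readout after 4 h. Primary testing in duplicate at 25 uM; actives confirmed in concentration-response. DMSO defined baseline.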

Test [2] deals with human Androgen Receptor (AR), AR (gene 367) (UniProt P10275). The test is described as follows: NVS_NR_hAR: NovaScreen (NVS) Nuclear Receptor Binding Assay for human Androgen Receptor (AR) (AID 2283332). In short, it runs like this: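 Actives from a duplicate 25 uM single-point screen went on to concentration series. Read-out after 20 h was scintillation counting of displaced radioligand in LnCAP extract, with DMSO as baseline.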
Chain of human Androgen Receptor (AR), AR (gene 367) (P10275 whole entry, looked up): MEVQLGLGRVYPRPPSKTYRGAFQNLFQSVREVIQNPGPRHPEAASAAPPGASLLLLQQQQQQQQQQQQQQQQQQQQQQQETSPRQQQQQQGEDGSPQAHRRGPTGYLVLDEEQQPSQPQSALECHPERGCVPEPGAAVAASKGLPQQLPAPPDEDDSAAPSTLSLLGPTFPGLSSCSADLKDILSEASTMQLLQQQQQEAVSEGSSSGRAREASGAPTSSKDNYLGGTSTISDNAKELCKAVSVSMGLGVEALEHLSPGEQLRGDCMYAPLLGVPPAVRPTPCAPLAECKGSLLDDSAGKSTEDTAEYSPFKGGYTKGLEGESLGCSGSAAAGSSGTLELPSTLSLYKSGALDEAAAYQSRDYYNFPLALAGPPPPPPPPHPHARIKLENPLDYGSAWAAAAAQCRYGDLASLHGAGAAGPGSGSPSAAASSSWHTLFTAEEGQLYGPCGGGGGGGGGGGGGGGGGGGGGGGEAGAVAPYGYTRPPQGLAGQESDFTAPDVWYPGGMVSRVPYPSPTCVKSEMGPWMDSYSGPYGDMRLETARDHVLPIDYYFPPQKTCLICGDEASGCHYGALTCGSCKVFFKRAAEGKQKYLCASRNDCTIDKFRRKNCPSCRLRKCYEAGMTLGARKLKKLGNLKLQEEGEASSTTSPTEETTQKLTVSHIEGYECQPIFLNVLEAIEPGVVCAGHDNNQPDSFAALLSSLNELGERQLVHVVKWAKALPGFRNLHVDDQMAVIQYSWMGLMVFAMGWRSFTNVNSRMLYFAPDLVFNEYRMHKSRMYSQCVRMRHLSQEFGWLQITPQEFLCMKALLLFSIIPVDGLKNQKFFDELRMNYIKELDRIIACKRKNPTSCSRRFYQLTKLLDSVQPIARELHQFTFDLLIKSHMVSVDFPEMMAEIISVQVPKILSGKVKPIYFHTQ

For test [3], the target named is rat Peripheral-type Benzodiazepine Receptor (PBR), Tspo (gene 24230) (UniProt P16257). The test is described as follows: NVS_MP_rPBR: NovaScreen (NVS) Membrane Protein Assay for rat Peripheral-type Benzodiazepine Receptor (PBR) (AID 2283335). The method in brief:
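Competitive displacement of specific radioligand from rat kidney membrane PBR, read by filtration and scintillation after 1 h. Compounds first tested at 25 uM in duplicate, then in concentration series; signal loss relative to DMSO.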

The target of test [4] is human Constitutive Androstane Receptor (CAR), NR1I3 (gene 9970) (UniProt Q14994). Nature of the test: NVS_NR_hCAR_Antagonist: NovaScreen (NVS) Nuclear Receptor Binding Assay for human Constitutive Androstane Receptor Antagonism (CAR) (AID 2283344). The method in brief:
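Single 25 uM duplicate primary screen, with concentration-series follow-up on actives. Cell-free binding format run in antagonist mode, TR-FRET signal taken 1 h post-dose; activity is signal loss relative to DMSO.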

The target of test [5] is chimpanzee Androgen Receptor (AR), AR (gene 747460) (UniProt O97775). The test is described as follows: NVS_NR_cAR: NovaScreen (NVS) Nuclear Receptor Binding Assay for chimpanzee Androgen Receptor (AR) (AID 2283346).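 Further: radioligand displacement from AR measured by scintillation counting in a cell-free assay.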 The method in brief:
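Cell-free radioligand displacement using receptor protein extracted from Sf9/Sf21 cells; bound radioligand measured by scintillation counting 72 hours after chemical dosing. Loss of signal versus DMSO baseline indicates binding; primary screen single-concentration in duplicate at 25 uM, actives followed in concentration series.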

The test system of another test is NCBI gene 100848466. The test is described as follows: NVS_NR_bPR: NovaScreen (NVS) Nuclear Receptor Binding Assay for bovine Progextron Receptor (PR) (AID 2283343).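 On AC50: actives lower bound radioligand signal below DMSO meaning displacement of the label.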 The method in brief: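 Steps: bovine uterine membranes were dosed with chemical alongside radioligand, incubated 18 hours, then radiodetected by scintillation counting. Initial testing used 25 uM in duplicate; confirmed actives were rerun as concentration series.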

Test [6] has as its target rat Glutamate, AMPA Site (AMPA), Gria1 (gene 50592) (UniProt P19490). Nature of the test: NVS_LGIC_rAMPA: NovaScreen (NVS) Ligand-Gated Ion Channel Assay for rat Glutamate, AMPA Site (AMPA) (AID 2283324). The method in brief: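 Screening at 25 uM in duplicate preceded concentration series reaching 50 uM for qualifying compounds. Radioligand displacement on rat forebrain membranes, 1 h, filter-based scintillation readout; reduced binding relative to DMSO.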

Test [7] concerns the target Glutamate receptor ionotropic, kainate 1 (Rattus norvegicus) (UniProt P22756). The test is described as follows: NVS_IC_rKAR: NovaScreen (NVS) Ion Channel Assay for rat Kainic Acid Receptors (KAR) (AID 2283334; active means hit-call score of the fitted dose curve at least 0.9, where 1 is the maximum; inactive means score below 0.9). In short, it runs like this: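 Rat forebrain membrane preparation incubated 1 h with radioligand and test chemical; bound signal read by filtration and scintillation. Single-concentration screen at 25 uM, then concentration series to 50 uM maximum.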

Test [8] deals with rat Glutamate, NMDA Agonist Site (GluNMDA), Grin1 (gene 24408) (UniProt P35439). Nature of the test: NVS_LGIC_rGluNMDA_Agonist: NovaScreen (NVS) Ligand-Gated Ion Channel Assay for rat Glutamate, NMDA Agonist Site (GluNMDA) (AID 2283327). In short, it runs like this: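 Radioligand displacement at the agonist site on rat forebrain membrane preparations, read by filter scintillation after 1 h. Chemicals were first run at 25 uM in duplicate; those passing threshold were titrated to a 50 uM maximum.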

The target of test [9] is Voltage-gated inwardly rectifying potassium channel KCNH2 (Homo sapiens) (UniProt Q12809). The test is described as follows: NVS_IC_hKhERGCh: NovaScreen (NVS) Ion Channel Assay for human Potassium Channel ERG (KhERGCh) (AID 2283333). The method in brief:
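Membranes from CHO cells expressing human ERG; displacement of radioligand measured by filtration and scintillation after 0.75 h. Single-concentration duplicate screen at 25 uM, then concentration-response for actives; DMSO baseline.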

A short description of test [10]: NVS_IC_rCaBTZCHL: NovaScreen (NVS) Ion Channel Assay for Calcium Channel, Type L, Benzothiazepine Site (CaBTZCHL) (AID 2283337). In short, it runs like this: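 Test chemicals were added to rat cortical membranes and incubated 1.5 h with a tritiated or iodinated radioligand for the benzothiazepine site. Bound ligand was separated by filtration and counted. Actives from the 25 uM duplicate screen were retested in concentration series.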

For test [11], the system named is guinea pig Histamine Receptor (H2), gene 100729734. Nature of the test: NVS_GPCR_gH2: NovaScreen (NVS) G Protein-Coupled Receptor Assay for guinea pig Histamine Receptor (H2) (AID 2283342). In short, it runs like this:
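Guinea pig striatal membrane preparation with specific radioligand; bound counts measured by filtration and scintillation 1 h post-dosing, DMSO as baseline. Chemicals passing a 25 uM duplicate screen were titrated to a 50 uM maximum.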

The target in test [12] is bovine Estrogen Receptor (ER), ESR1 (gene 407238) (UniProt P49884). Nature of the test: NVS_NR_bER: NovaScreen (NVS) Nuclear Receptor Binding Assay for bovine Estrogen Receptor (ER) (AID 2283345).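 Further: actives lower the bound radioligand count which means they displace the ER ligand.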 In short, it runs like this: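 Displacement of a radioligand from estrogen receptor in bovine uterine membrane preparations; scintillation signal taken at 18 hours, DMSO as baseline. Single-concentration duplicates (25 uM) preceded concentration-response follow-up of actives.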

The target of test [13] is human Serotonin, 5-Hydroxytryptamine Receptor 3 (5HT3), HTR3A (gene 3359) (UniProt P46098). Nature of the test: NVS_LGIC_h5HT3: NovaScreen (NVS) Ligand-Gated Ion Channel Assay for human Serotonin, 5-Hydroxytryptamine Receptor 3 (5HT3) (AID 2283325). In short, it runs like this:
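Initially tested at 25 uM in duplicate, then up to 50 uM in concentration-response for actives, compounds competed with a radioligand for HEK293-derived human 5-HT3 receptor. Bound counts were measured by filtration and scintillation at 1 h; loss of signal versus DMSO.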

As usually defined, the AC50 is the midpoint of the concentration-response curve, whichever way the signal moves.

Results filed as inconclusive are left out. Active and inactive are the calls of the source. How the source made its calls, unless noted: active means hit-call score of the fitted dose curve at least 0.9, where 1 is the maximum; inconclusive means response in the unintended direction; inactive means score below 0.9.

Chain of chimpanzee Androgen Receptor (AR), AR (gene 747460) (O97775 whole entry, looked up): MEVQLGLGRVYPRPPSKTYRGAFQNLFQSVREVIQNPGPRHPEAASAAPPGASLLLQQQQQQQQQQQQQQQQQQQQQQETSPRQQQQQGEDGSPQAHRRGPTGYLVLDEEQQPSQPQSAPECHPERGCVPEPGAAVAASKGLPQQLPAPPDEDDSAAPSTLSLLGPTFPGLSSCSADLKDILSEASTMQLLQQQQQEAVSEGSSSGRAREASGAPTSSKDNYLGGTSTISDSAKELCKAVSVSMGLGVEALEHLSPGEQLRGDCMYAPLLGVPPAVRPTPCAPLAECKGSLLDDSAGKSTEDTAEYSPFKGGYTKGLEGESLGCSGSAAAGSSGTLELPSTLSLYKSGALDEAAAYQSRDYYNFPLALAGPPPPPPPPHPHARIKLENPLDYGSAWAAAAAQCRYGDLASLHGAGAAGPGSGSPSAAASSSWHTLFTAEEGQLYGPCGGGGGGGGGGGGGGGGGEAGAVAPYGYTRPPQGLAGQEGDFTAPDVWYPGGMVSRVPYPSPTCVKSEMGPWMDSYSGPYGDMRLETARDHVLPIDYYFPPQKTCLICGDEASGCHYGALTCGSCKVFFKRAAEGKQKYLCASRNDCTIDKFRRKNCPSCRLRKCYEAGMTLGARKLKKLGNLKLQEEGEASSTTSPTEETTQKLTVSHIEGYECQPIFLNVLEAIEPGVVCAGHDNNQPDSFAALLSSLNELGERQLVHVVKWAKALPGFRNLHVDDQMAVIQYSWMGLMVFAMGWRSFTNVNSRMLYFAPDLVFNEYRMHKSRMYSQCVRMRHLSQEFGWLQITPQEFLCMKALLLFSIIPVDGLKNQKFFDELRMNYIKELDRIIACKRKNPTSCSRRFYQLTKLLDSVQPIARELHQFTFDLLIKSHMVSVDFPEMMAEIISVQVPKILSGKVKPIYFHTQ
Chain of human Constitutive Androstane Receptor (CAR), NR1I3 (gene 9970) (Q14994 whole entry, looked up): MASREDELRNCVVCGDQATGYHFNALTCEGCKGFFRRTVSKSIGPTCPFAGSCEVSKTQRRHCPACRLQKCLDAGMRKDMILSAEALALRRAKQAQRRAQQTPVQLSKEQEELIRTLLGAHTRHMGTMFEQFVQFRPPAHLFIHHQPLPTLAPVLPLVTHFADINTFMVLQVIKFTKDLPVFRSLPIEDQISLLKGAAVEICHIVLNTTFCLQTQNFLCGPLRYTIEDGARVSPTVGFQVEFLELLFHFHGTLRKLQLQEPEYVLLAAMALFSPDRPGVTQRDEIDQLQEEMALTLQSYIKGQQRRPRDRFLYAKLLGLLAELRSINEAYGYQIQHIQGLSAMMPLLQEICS
Chain of rat Glutamate, AMPA Site (AMPA), Gria1 (gene 50592) (P19490 whole entry, looked up): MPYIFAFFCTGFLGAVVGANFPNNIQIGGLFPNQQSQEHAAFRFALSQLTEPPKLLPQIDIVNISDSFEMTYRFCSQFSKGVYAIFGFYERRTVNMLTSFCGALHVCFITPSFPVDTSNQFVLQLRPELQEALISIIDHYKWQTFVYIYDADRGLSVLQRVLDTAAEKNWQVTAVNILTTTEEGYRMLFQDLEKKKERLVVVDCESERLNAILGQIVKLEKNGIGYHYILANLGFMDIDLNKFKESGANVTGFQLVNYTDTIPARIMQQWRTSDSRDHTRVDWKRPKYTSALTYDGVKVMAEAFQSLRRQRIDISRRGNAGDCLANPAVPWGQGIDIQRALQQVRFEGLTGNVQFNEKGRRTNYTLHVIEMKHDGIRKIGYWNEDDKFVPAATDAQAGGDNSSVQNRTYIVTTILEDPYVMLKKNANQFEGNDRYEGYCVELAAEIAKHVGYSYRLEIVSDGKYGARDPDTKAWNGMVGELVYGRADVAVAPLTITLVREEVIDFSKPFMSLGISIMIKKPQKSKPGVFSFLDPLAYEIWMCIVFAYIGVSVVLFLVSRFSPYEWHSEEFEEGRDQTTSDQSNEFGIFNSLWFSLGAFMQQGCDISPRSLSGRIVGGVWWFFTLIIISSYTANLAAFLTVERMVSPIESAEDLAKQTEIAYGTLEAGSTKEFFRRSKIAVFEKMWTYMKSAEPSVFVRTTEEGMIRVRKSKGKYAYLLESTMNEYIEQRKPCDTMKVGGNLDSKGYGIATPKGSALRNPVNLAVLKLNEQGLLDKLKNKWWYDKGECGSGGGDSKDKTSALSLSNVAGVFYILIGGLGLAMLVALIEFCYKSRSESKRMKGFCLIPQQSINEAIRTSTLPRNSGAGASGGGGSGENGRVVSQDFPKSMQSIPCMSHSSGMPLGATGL
Chain of rat Thyrotropin Releasing Hormone Receptor (TRH), Trhr (gene 25570) (Q01717 whole entry, looked up): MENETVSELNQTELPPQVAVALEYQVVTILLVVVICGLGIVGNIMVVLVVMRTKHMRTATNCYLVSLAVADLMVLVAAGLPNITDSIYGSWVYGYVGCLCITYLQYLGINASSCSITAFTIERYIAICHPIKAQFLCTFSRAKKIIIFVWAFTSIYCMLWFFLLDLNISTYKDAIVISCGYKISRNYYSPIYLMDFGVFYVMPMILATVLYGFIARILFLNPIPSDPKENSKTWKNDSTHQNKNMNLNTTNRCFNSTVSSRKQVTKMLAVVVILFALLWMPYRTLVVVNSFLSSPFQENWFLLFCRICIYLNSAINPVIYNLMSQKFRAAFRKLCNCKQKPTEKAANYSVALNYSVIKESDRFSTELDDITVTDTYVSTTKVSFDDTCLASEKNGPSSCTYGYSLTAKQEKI
Chain of rat Peripheral-type Benzodiazepine Receptor (PBR), Tspo (gene 24230) (P16257 whole entry, looked up): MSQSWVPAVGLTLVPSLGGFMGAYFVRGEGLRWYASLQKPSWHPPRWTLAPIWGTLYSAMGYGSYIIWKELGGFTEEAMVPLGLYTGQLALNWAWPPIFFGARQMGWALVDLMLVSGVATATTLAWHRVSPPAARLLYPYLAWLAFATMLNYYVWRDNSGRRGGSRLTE
Chain of Voltage-gated inwardly rectifying potassium channel KCNH2 (Homo sapiens) (Q12809 whole entry, looked up): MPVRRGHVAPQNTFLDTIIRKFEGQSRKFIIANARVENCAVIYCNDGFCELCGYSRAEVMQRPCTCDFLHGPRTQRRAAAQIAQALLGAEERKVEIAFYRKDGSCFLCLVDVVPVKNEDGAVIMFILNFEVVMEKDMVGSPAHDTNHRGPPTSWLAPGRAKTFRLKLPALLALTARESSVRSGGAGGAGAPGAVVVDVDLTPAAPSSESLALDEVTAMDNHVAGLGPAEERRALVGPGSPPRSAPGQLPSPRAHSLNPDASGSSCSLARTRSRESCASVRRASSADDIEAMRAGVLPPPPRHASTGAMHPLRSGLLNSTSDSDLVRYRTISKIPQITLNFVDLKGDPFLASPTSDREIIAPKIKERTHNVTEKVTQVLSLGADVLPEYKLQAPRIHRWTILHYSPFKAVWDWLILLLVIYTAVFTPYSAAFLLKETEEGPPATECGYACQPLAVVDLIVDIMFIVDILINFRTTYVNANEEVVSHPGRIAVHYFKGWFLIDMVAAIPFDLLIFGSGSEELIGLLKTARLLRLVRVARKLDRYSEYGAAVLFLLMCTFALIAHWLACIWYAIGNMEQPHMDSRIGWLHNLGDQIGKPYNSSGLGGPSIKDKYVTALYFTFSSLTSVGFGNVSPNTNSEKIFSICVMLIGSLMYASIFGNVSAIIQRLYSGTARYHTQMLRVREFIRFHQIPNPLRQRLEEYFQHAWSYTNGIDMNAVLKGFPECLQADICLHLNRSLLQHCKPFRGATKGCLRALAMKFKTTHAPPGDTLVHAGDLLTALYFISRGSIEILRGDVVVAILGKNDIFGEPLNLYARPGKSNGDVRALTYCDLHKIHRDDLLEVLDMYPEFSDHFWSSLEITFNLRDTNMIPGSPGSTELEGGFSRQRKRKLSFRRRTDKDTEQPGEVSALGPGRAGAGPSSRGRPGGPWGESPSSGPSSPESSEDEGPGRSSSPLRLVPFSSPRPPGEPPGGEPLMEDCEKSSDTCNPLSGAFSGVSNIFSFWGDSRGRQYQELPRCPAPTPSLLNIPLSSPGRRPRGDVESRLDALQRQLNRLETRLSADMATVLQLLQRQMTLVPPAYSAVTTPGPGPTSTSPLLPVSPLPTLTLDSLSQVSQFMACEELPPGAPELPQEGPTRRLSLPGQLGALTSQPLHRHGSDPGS

Take `CCC(=O)Nc1ccc(Cl)c(Cl)c1`: the molecule was called inactive in test [1] and in test [4]. Besides, the AC50 in [2] is 8.41 µM (active); in [3], 9.5 µM (active); in [5], 12.4 µM (active).
Regarding `CCOC(=O)CC(SP(=O)(OC)OC)C(=O)OCC` (stereo not given), the result (in test [1]; in the test with NCBI gene 100848466; in test [4]) was inactive. The concentration at half-maximal activity (AC50) in test [3] was 19.7 µM (active).
Take `S=C1NCCN1`: the call in test [6] was inactive.
On to `CON=C(C(=O)OC)c1ccccc1CON=C(C)c1cccc(C(F)(F)F)c1`, for which the result in test [6], in test [1] and in test [4] was inactive. In addition, the AC50 in test [3] was 0.612 µM (active).
`COP(=O)(NC(C)=O)SC` (stereo not given): the molecule was called inactive in test [7].
Regarding `CC[C@H](C)[C@H]1O[C@]2(C=C[C@@H]1C)C[C@@H]1C[C@@H](C/C=C(\C)[C@@H](O[C@H]3C[C@H](OC)[C@@H](O[C@H]4C[C@H](OC)[C@@H](NC)[C@H](C)O4)[C@H](C)O3)[C@@H](C)/C=C/C=C3\CO[C@@H]4[C@H](O)C(C)=C[C@@H](C(=O)O1)[C@]34O)O2`, the AC50 in test [8] was 16.4 µM (active); in test [9] it was 0.00229 µM (active); in test [10] it was 10 µM (active); in test [11], 26.4 µM (active); in [4] it was 31 µM (active); in [5], 6.02 µM (active). In addition, in [12], the molecule was called inactive.
Take `CCCSP(=O)(OCC)SCCC`: the result (in [2]; with NCBI gene 100848466; in test [4]) was inactive. The AC50 in [3] was 11.5 µM (active).
For `CC(C1CC1)C(O)(Cn1cncn1)c1ccc(Cl)cc1` (stereo not given), the outcome (in test [1]; in the test on NCBI gene 100848466) was inactive. Moreover, the AC50 in test [5] is 24.9 µM (active).
`CCC(CC)Nc1c([N+](=O)[O-])cc(C)c(C)c1[N+](=O)[O-]`: the molecule was classed as inactive in test [1], in test [3] and in test [4]. For the same molecule, the AC50 in the test on NCBI gene 100848466 was 40.1 µM (active).
With `CC(C)=CC1C(C(=O)OCN2C(=O)C3=C(CCCC3)C2=O)C1(C)C` (stereo not given), the result in test [6] and in test [3] was inactive.
Regarding `CCCOCC(=Nc1ccc(Cl)cc1C(F)(F)F)n1ccnc1`, the outcome (in test [9]; in test [10]; with NCBI gene 100848466) was inactive. In addition, the AC50 in [3] is 0.807 µM (active); in [4], 5.88 µM (active); in test [5] it was 5.96 µM (active).
For `C#CCC1=C(C)C(OC(=O)C2C(C=C(C)C)C2(C)C)CC1=O` (stereo not given), the molecule was classed as inactive (in test [13]; with NCBI gene 100848466; in test [4]; in [5]). Further, in test [3], the AC50 is 20 µM (active).
For the molecule `C#CC(C)(C)NC(=O)c1cc(Cl)cc(Cl)c1`, the molecule was called inactive (in test [1]; in the test with NCBI gene 100848466; in test [4]). Also, the AC50 in test [3] was 0.19 µM (active).

Source of the values: PubChem BioAssay (EPA / NIEHS).
